Assay results from PubChem BioAssay AID430 (Sanford-Burnham Center for Chemical Genomics, 2006).
The whole screen tested about 63,000 compounds, of which about 1,100 (1.7%) were called active. What follows is part of a selection rich in actives, with near analogues and random picks from the rest. Potency and affinity values are given separately. Values without a mark were called inactive. No stated cut-off is given here; in the data, active means cytotoxicity above about 50%; inactive means the rest.

assay: cytotoxicity in HPDE-C7 cells, cell-based, fluorescence, HTS (AID 430); conditions: HPDE-C7 pancreatic duct cells viability, at 10 µM, stronger effect = higher value;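 further: cells exposed to compound for 48 hours before viability readout; 0% = vehicle and 100% = reference cytotoxic drug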

Row | Compound | cytotoxicity
1 | O=S(=O)(c1ccc2ccccc2c1)N1CCCCC1 | -5.5%
2 | c1coc(-c2nc3nc4ccccc4n3nc2-c2ccco2)c1 | 77.5% (active)
3 | Oc1ccc(-c2nc(-c3ccc(O)c(O)c3)cs2)cc1 | 73.5% (active)
4 | Nc1c(C(=O)NC2CCCC2)c2nc3ccccc3nc2n1N | 11.6%
5 | COc1ccccc1NC(=O)Nn1cnnc1 | -17.6%
6 | COc1ccc(CCNC(=O)CSc2nnnn2-c2ccccc2OC)cc1OC | 8%
7 | O=C(NCC1(N2CCOCC2)CCCCC1)c1ccc(Cl)c(S(=O)(=O)NCc2ccco2)c1 | -1.6%
8 | CCN(Cc1ccccc1)S(=O)(=O)c1ccc(C(=O)Nc2nnc(-c3ccccc3OC)o2)cc1 | 35.6%
9 | CC(C)(C)OC(=O)N[C@@H](Cc1ccccc1)c1nnc(S(=O)(=O)Cc2cccc(F)c2)o1 | -10.9%
10 | COc1ccc(CCNC(=O)C2CCCN(C(=O)N(C)C)C2)c(OC)c1 (centres undefined) | -5.4%
11 | CCOC(=O)N1CCN(S(=O)(=O)c2ccc(C(=O)Nc3ccc(F)cc3F)cc2)CC1 | 58% (active)
12 | Cc1nn(-c2ccc(F)cc2F)c2c1-c1nc(N3CCCC3)ncc1CC2 | 3.8%
13 | CCOC(=O)c1ccc(Oc2nc(NC)nc(SC)n2)cc1 | -15.9%
14 | O=C(Nc1ccc(NC(=O)C2CC2)nc1)c1ccccn1 | -20.6%
15 | N#Cc1cc(Oc2cccc3cccnc23)c(-n2nnc3ccccc32)cc1C#N | 63.7% (active)
16 | O=C(NCc1ccco1)C1OCCc2ccccc21 (centres undefined) | -15.1%
17 | Cn1cc(C(=O)N2CCN(C(=O)c3ccco3)CC2)c2c3ccccc3n(C)c2c1=O | -1.4%
18 | COc1ccc(C(=O)Oc2cccnc2)cc1OC | -11.9%
19 | CCOc1cccc2cc(-c3nnc(-c4ccccc4)o3)c(=O)oc12 | -14.9%
20 | COc1ccccc1-c1cc(C(F)(F)F)nc(S(=O)(=O)CCCC(=O)Nc2cc(C)on2)n1 | 38.2%
21 | CC12CN3CC(C)(CN(C1)C3c1cc3ccccc3[nH]1)C2=O (centres undefined) | 14.8%
22 | OCc1nn2c(c1Br)NC(c1ccccc1)CC2C(F)(F)F (centres undefined) | -8.4%

Row | Compound | cytotoxicity
23 | CCOc1ccccc1C1CC(=O)Nc2cc3c(cc21)OCCO3 (centres undefined) | 51.1% (active)
24 | S=c1[nH]nc(Cc2c[nH]c3ccccc23)o1 | -0.8%
25 | COc1cccc(C2=CC(c3ccc(N(C)C)cc3)n3ncnc3N2)c1 (centres undefined) | -4.9%
26 | O=C(CSc1nc2cc(Cl)ccc2s1)NC(=O)NCc1ccco1 | -4.7%
27 | O=C1NC(c2cccs2)Nc2sc3c(c21)CCCC3 (centres undefined) | 0.6%
28 | Nc1nc(CSc2ncn(-c3ccccc3)n2)cs1 | 15.3%
29 | O=C(CN(Cc1ccco1)C(=O)CNS(=O)(=O)c1ccc(F)cc1)NCc1ccc(F)cc1 | -4%
30 | CCOc1ccc(-n2nnnc2SCC(=O)c2ccccc2)cc1 | 59.8% (active)
31 | CC(C)C(NC(=O)OCc1ccccc1)C(=O)NCC(=O)OC(C)(C)C (centres undefined) | 5.4%
32 | O=C(CSc1nnc(C2CC2)n1Cc1ccccc1)c1ccc(S(=O)(=O)N2CCOCC2)cc1 | -8.3%
33 | COC(=O)c1c(NC(=O)CN2CCCC(C)C2)c2c(C)cccc2n1C (centres undefined) | -3.9%
34 | O=C(CN1C(=O)C2C3C=CC(C3)C2C1=O)NCCN1CCCc2ccccc21 (centres undefined) | -7.4%
35 | Oc1ccc(-c2[nH]ncc2-c2ccc(Cl)cc2)c(O)c1 | 33.3%
36 | COc1ccc(NC(=O)CSc2nnc(-c3ccco3)n2C)cc1 | -10.6%
37 | Cc1cc2c(cc(C(=O)OCC(=O)NCc3cccs3)n2C(C)C)o1 | 57.6% (active)
38 | O=C(c1ccccc1)N1CCCOC1c1ccccc1 (centres undefined) | 2.4%
39 | O=C(CSCCSCC(=O)c1ccco1)c1ccco1 | 10.6%
40 | Cc1cccc(OCc2nnc(SCC(=O)Nc3cc(C)on3)n2C)c1 | -0.4%
41 | COc1cccc(C(=O)N2CCN(c3ncccn3)CC2)c1 | 1.5%
42 | COC(=O)c1ccc(OC(=O)c2ccco2)cc1 | -14.5%
43 | COc1ccc(CN/C=C2\CCCCC2=O)cc1 | 5.7%
44 | O=C(c1cnc2n(c1=O)CCS2)N1CCN(c2ccc(Cl)c(Cl)c2)CC1 | -3.5%

Row | Compound | cytotoxicity
45 | c1ccc(C2=Nn3c(nnc3-c3n[nH]c4c3CCC4)SC2)cc1 | 8.7%
46 | CC1=CC(c2ccccc2)n2nc(N3C(=O)c4ccccc4C3=O)nc2N1 (centres undefined) | -0.7%
47 | CCCOC(=O)CSC1=C(C#N)C(c2ccc3c(c2)OCO3)CC(=O)N1 (centres undefined) | 65.3% (active)
48 | O=C(CN(Cc1ccco1)C(=O)CNS(=O)(=O)c1ccc(Cl)cc1)NCc1ccc(F)cc1 | 70% (active)
49 | C=CCOc1nc2c(c(=O)n(Cc3ccc(Cl)cc3)c(=O)n2C)n1C | 6.6%
50 | COC(=O)c1ccc(COC(=O)c2ccc(-n3cnnn3)cc2)o1 | -1.9%
51 | CCCC1COC(Cn2cncn2)(c2ccc(C)cc2)O1 (centres undefined) | -5.7%
52 | CC(=O)Nc1ccc(S(=O)(=O)c2ccc(N)cc2)cc1 | -11%
53 | CCCC(c1nnnn1C1CCCCC1)N1CCN(c2ncccn2)CC1 (centres undefined) | -4%
54 | COc1ccc(Cc2nnc(SCC(=O)NCC3CCCO3)o2)cc1 (centres undefined) | 0.6%
55 | CCCOC(=O)c1ccc(OC(=O)c2ccco2)cc1 | -5.8%
56 | CCOC(=O)C(C)Sc1nc2ccccc2c(=O)n1CC (centres undefined) | -15.7%
57 | CCC(NC(=O)Nc1nccs1)(C(F)(F)F)C(F)(F)F | -7%
58 | CCN=C1SC(CC(=O)Nc2ccc(C(F)(F)F)cc2)C(=O)N1CC (centres undefined) | -10.9%
59 | C=CCNC(=O)c1sc(=S)n(-c2ccc(C(=O)OCC)cc2)c1N | 2.1%
60 | CC(=O)N1c2ccccc2N(Cc2ccc(C)cc2C)C(=O)C1(C)C | 58.4% (active)
61 | CCc1nc(SCC(=O)Nc2cc(C)on2)c2c(C)c(C)sc2n1 | -1.6%
62 | c1cncc(-c2nnc(SCc3nc4ccccc4[nH]3)o2)c1 | -14.6%
63 | O=C(COC(=O)C1CCN(C(=O)c2ccc(Cl)cc2)CC1)c1ccco1 | 1.1%
64 | CCN1CCN(C(c2cccs2)C(C)NC(=O)c2ccccc2)CC1 (centres undefined) | 2.9%
65 | Cn1c(N2CCN(c3ccccn3)CC2)nc2c1c(=O)n(Cc1ccc(Cl)cc1)c(=O)n2C | 66.4% (active)
66 | COc1cc(CO)cc(Br)c1OCC(=O)O | -22.6%

Row | Compound | cytotoxicity
67 | CCOC(=O)c1ccc(NC(=O)c2cccc(S(=O)(=O)N3CCOCC3)c2)cc1 | 20.1%
68 | O=C(NCCCO)c1nc2ccccc2s1 | 5.3%
69 | Cn1c(=O)c(=O)n(C)c2cc(S(=O)(=O)N3CCCCC3)ccc21 | 2%
70 | CC1(C)Cc2c(C#N)c(N3CCN(C(=O)c4ccccc4)CC3)nc(-c3ccco3)c2CS1 | 11.4%
71 | N#C/C(C(N)=O)=c1/ccc2c(c1)N1C3=C(CCCC3)CC3CCCCC31N=2 (centres undefined) | 77.9% (active)
72 | Nc1c(Nc2ccccc2)c2ccccc2oc1=O | -3.7%
73 | Cc1nc2sc(C(c3ccccc3)N3CCC(O)CC3)c(O)n2n1 (centres undefined) | 7.2%
74 | O/N=C(/Cc1ccccn1)c1ccccc1 | 2%
75 | N#CCCn1c(-c2nonc2NC(=O)c2ccccc2Cl)nc2ccccc21 | 41.9%
76 | COc1cc(S(=O)(=O)N(Cc2cccnc2)Cc2ccco2)ccc1-n1cnnn1 | -4.3%
77 | O=C1c2ccccc2C(=O)N1CCCc1nc(-c2cccnc2)no1 | 6.9%
78 | O=C(CSC1=NCCS1)Nc1ccccc1F | -3.4%
79 | COCCn1c(SCC(=O)Nc2cccc(C)c2)nnc1C(C)C | 1%
80 | O=C1c2oc3ccc(F)cc3c(=O)c2C(c2ccccc2)N1CC1CCCO1 (centres undefined) | -14.4%
81 | COc1ccc(-n2c(Cc3cccn3C)nnc2SCC(=O)Nc2cc(Cl)ccc2OC)cc1 | -0.9%
82 | O=C(Oc1cc(=O)oc2ccccc12)c1ccco1 | 14.1%
83 | CCCCn1c(CCC(=O)O)ccc1-c1cccs1 | -30.1%
84 | Cc1cc(NC(=O)COC(=O)c2ccc(S(=O)(=O)N3CCCc4ccccc43)cc2)no1 | 58.6% (active)
85 | Cc1ccc2c(c1)[nH]c1c(N3CCN(Cc4ccccc4)CC3)ncnc12 | 82.2% (active)
86 | CCOC(=O)CCn1nc(-c2ccccc2)cc1N | -7.8%
87 | COc1ccccc1S(=O)(=O)Cc1ccc(C(=O)N2CCN(c3ccccc3)CC2)o1 | -24.2%
88 | O=C1OCCC1N1C(=O)c2ccccc2S1(=O)=O (centres undefined) | -4.1%

Row | Compound | cytotoxicity
89 | COc1cccc(CN(C)C(=O)c2ccc(S(=O)(=O)N3CCCC3)cc2)c1OC | -5.4%
90 | COc1cccc2sc(Nc3nnc(-c4ccccc4Cl)o3)nc12 | 52.9% (active)
91 | Cc1ccc(CC2(O)CC(C)N(C)CC2C)c(C)c1 (centres undefined) | 0.1%
92 | O=C(NCc1cccnc1)C1c2ccccc2C(=O)N1Cc1ccco1 (centres undefined) | -4.7%
93 | CCCOc1ccc(C(=O)NCCC(=O)NCCCC(=O)OCC)cc1 | 1.7%
94 | CCN1C(=O)CC(N2CCC(C(=O)OC)CC2)C1=O (centres undefined) | -6.2%
95 | Cc1c(NC(=O)OCCSc2nc(N(C)C)nc(N(C)C)n2)sc(=S)n1C | 59.5% (active)
96 | COc1ccccc1NC(=O)CN1CCC(n2nnc3cc(F)ccc32)CC1 | -8.8%
97 | CN1CCN(C(=O)CSc2nc(-c3cccs3)ccc2C#N)CC1 | 15.3%
98 | COc1ccc2nc3c(cc2c1)c(NC(=O)c1cccs1)nn3CC(C)C | 50.8% (active)
99 | N#CC1=C2SCC(O)(c3ccccc3)N2C(=O)CC1c1ccccc1 (centres undefined) | 70% (active)
100 | COc1ccc(C(NC(=O)c2ccco2)c2ccc(OC)c(OC)c2)cc1OC | -8.3%
101 | COc1ccc(C2c3c(-c4cc(Cl)c(C)cc4O)n[nH]c3C(=O)N2Cc2cccnc2)cc1OC (centres undefined) | 26.6%
102 | OCC(CO)(CO)N=Cc1c(O)ccc2ccccc12 | 58.9% (active)
103 | CCOC(=O)c1sc(NC(=O)CSc2nc3c(cc2C#N)CCC3)c(C#N)c1C | 4.5%
104 | Nc1nnnn1/N=C/C=C/c1ccccc1 | -7.1%
105 | O=C(CCNS(=O)(=O)c1cccs1)NCc1ccco1 | -2.8%
106 | Cc1ccc2c(C)nc(Nc3nc(CSc4nnnn4-c4ccccc4)cc(=O)[nH]3)nc2c1 | 51% (active)
107 | CN(CC(=O)Nc1ccc(C#N)cc1)Cc1ccc(Cl)cc1 | 6.1%
108 | O=C(Cn1c(=O)n2ncnc2c2c3c(sc21)CCCC3)c1ccccc1 | -18.5%
109 | c1ccc(-c2cc(N3CCCCC3)ncn2)cc1 | -3.8%
